Data reported in PubChem BioAssay AID2314 (National Center for Advancing Translational Sciences (NCATS), 2010).
The whole screen tested about 300,000 compounds, of which about 37,000 (12%) were called active. Only a selection was taken, and actives are over-represented in it overall. Unmarked numbers belong to inactive results. No stated cut-off is given here; in the data, active means max response mostly above about 13% (no sharp cut-off); inactive means mostly below about 14%.

Experiment: Cycloheximide Counterscreen for Small Molecule Inhibitors of Shiga Toxin; further: read at 38.3 µM for the half of the compounds with a filed dose; 0% is about no effect
Conditions: cell reporter, cycloheximide protein synthesis inhibition counterscreen; hits give high values

Row | Compound | max response
1 | CCN(CC)CCN(C(=O)c1ccc(N2C(=O)CCC2=O)cc1)c1nc2cc3c(cc2s1)OCO3 | 14.3%
2 | O=C(NC1CCCCC1)C1CCC(CNS(=O)(=O)c2ccccc2)CC1 (stereo not drawn) | -1.26%
3 | Cc1cc([N+](=O)[O-])ccc1NC(=O)C1CCCO1 (stereo not drawn) | 3.91%
4 | CC(C)c1c(C(=O)N/N=C/c2ccc(-c3ccccc3)cc2)nnn1-c1nonc1N | -10.6%
5 | CCOCCCN1C(=O)C2C(C(=O)Nc3ccc(OCC)cc3)C3C=CC2(O3)C1C(=O)NC1CCCCC1 (stereo not drawn) | -3.23%
6 | COc1ccc(Br)cc1/C=N/Nc1ccc(Cl)c(C(=O)O)c1 | 7.13%
7 | C=CCn1c(SCC(=O)NC)nnc1C12CC3CC(CC(C3)C1)C2 | -1.24%
8 | CCS(=O)(=O)C1=NSC2=NC(=O)/C(=C\c3cc(C)n(-c4cccc(OC)c4)c3C)C(=N)N21 | 3.96%
9 | Cc1ccc(N=C2NC(=O)c3cccc([N+](=O)[O-])c32)cc1 | 37.1% (active)
10 | Cc1ccc(C(=O)CNc2ccc(F)cc2)cc1 | 13.3% (active)
11 | CN(C(=O)CC1C(=O)NCCN1Cc1ccc2ccccc2c1)C1CCOCC1 (stereo not drawn) | 0.547%
12 | CC(C)COP(=O)(c1ccc(N(C)C)cc1)C(Nc1ccccc1)c1cccnc1 (stereo not drawn) | -7.16%
13 | CN(C)CCCNC(=S)N1CCN(c2nc(-c3ccccc3)cs2)CC1 | -1.66%
14 | COc1ccc(CCNC(=O)C(=O)NCC2OCCN2S(=O)(=O)c2ccc(F)cc2)cc1OC (stereo not drawn) | 1.66%
15 | CC(C)[C@H](NC(=O)N1CCn2c1nc1ccccc12)C(=O)NC1CC1 | 12.8% (active)
16 | Cn1c(=NC(=O)CSCC(=O)N2CCCCC2)sc2ccccc21 | 2.51%
17 | Cc1ccc(NC(=O)C2CC2c2ccccc2)cc1 (stereo not drawn) | 28.4% (active)
18 | CC(c1ccco1)N(C(=O)COc1ccccc1[N+](=O)[O-])c1ccccn1 (stereo not drawn) | 20.7%
19 | COc1ccccc1S(=O)(=O)c1c(C)cc(C)[nH]c1=O | -6.18%
20 | COc1cc(NC(=O)c2cccs2)ccc1NC(=O)c1ccccc1Cl | 28.9% (active)
21 | Cc1ccc(-c2cnc(NC(=O)CCC(=O)N(C)Cc3ccccc3)n2C)cc1 | 1.02%
22 | Cc1cc(Cl)c2oc(C(=O)NC(C)c3ccncn3)c(C)c2c1 (stereo not drawn) | 6.71%
23 | N=C1/C(=C/c2cccn2-c2cccc([N+](=O)[O-])c2)C(=O)N=C2SC=CN12 | -2.19%
24 | COc1cc(OC)cc(C(=O)N[C@H](C(=O)Nc2nc3ccccc3[nH]2)C(C)C)c1 | 0.422%

Row | Compound | max response
25 | COc1cc(OC)c(OC)cc1CN1CCN(C(=O)c2cccc3ccccc23)CC1 | -0.856%
26 | Cc1ccc(C(=O)N2CC(=O)Nc3ccc(F)cc3C2c2ccc(F)cc2)cc1 (stereo not drawn) | -2.84%
27 | CC(C)NS(=O)(=O)c1ccc(NC(=O)c2cccnc2)cc1 | -3.02%
28 | O=C(CS(=O)(=O)Cc1ccccc1)NCC1CCCO1 (stereo not drawn) | -0.705%
29 | COc1ccc(OC)c(Cc2nnc(CCC(=O)NC3CCCC3)o2)c1 | 18.4% (active)
30 | Oc1ccc2nc(Cc3ccccc3)[nH]c2c1 | 20.5% (active)
31 | C/C=C(\C)C(=O)NCCN1C2=NC[C@H](Cc3ccc(O)cc3)N2C[C@@H]1Cc1ccc(OC)cc1 | 0.212%
32 | COc1ccc(CNC(=O)c2cc(C(=O)C3CC3)c[nH]2)cc1 | -0.249%
33 | Cc1cnc(C(=O)Oc2cccc(Cl)c2Cl)cn1 | -2.93%
34 | COc1ccc2[nH]c(=O)c(CN(Cc3cccnc3)S(=O)(=O)c3ccccc3F)cc2c1 | -2.1%
35 | Cc1ccc(CN2CCN(Cc3ccccc3-c3ccco3)CC2CCO)o1 (stereo not drawn) | -2.94%
36 | CN1/C(=c2/s/c(=C3/C(=O)N(c4ccccc4)NC3=Nc3ccccc3)n(C)c2=O)C(C)(C)c2ccccc21 | -0.907%
37 | COc1ccc(OCC(=O)Nc2ccc(NC(=O)c3ccco3)c(C)c2)cc1 | 6.17%
38 | Cc1ccc(SC(CC(=O)c2ccc(C(C)(C)C)cc2)C(=O)O)cc1 (stereo not drawn) | 7.94%
39 | COC(=O)Cn1cc(C(=O)c2cccs2)c2ccccc21 | -0.264%
40 | C=CCc1cccc2cc(C(=O)OCC)c(=O)oc12 | -2.44%
41 | O=C(Cn1nc(Cc2cccnc2)c2ccccc2c1=O)NCC1COc2ccccc2O1 (stereo not drawn) | -4.83%
42 | Cc1ccc(-c2csc(NC(=O)Cn3[nH]c(=O)c4ccccc4c3=O)n2)cc1 | 11.5%
43 | CCn1c(=S)sc2c(=O)n(CC(=O)Nc3cccc(Br)c3)c(C)nc21 | -2.2%
44 | O=C(Nc1cccc(Cl)c1N1CCOCC1)c1cccnc1 | 6.59%
45 | COc1cc2c(cc1OC)CN(CC(=O)Nc1ccc(F)cc1)CC2 | -3.51%
46 | Cc1ccc(C(=O)NNC(=O)c2cccs2)cc1 | 33.4% (active)
47 | O=S(=O)(NC1CCCCC1N1CCC(O)CC1)c1ccc(Cl)cc1 (stereo not drawn) | -0.643%
48 | Cc1cs/c(=N\N=C\c2ccc(O)cc2)n1Cc1ccco1 | 21.5% (active)

Row | Compound | max response
49 | COc1ccc(S(=O)(=O)Nc2ccccc2C(=O)N2CCCC2)cc1C | -0.906%
50 | O=C(Nc1cccc(CCc2ccccn2)c1)c1ccc(Cl)cc1 | 11%
51 | CSc1ccccc1N1CCN(CCCCCC(=O)NC2CCCc3ccccc32)CC1 (stereo not drawn) | -7.34%
52 | COc1ccc(-c2c(C#Cc3ccccc3)c3ccccc3n2C)cc1 | 40% (active)
53 | COc1ccc2nc(Nc3nc4ccc(NC(C)=O)cc4s3)sc2c1 | 6.12%
54 | O=C(NNC(=O)c1cccnc1)Nc1ccccc1 | 4.83%
55 | CC1=CCC2C(=O)N(c3cccc(C(=O)NC(C)c4ccccc4)c3)C(=O)C2C1 (stereo not drawn) | -2.5%
56 | Cc1nn(C)cc1C(=O)Nc1ccccc1Br | 9.35%
57 | COc1cccc(NC(=O)CC(c2ccc(OC(C)C)cc2)c2ccccc2OC)c1 (stereo not drawn) | 2.51%
58 | O=C(C1CCN(Cc2ccc(Cl)cc2)CC1)N1CCN(Cc2ccc3c(c2)OCO3)CC1 | -1.07%
59 | CC(=O)Nc1ccc(C(=O)Nc2nc(-c3cc(C)n(Cc4ccccc4)c3C)cs2)cc1 | -2.65%
60 | COc1ccc(C)cc1S(=O)(=O)NCCc1ccccc1 | -1.77%
61 | O=Cc1ccc(OCc2cn3ccccc3n2)cc1 | 31.8% (active)
62 | COc1ccc(C(=O)C[n+]2ccc(N)c(C)c2C)cc1 | -5.16%
63 | Nc1nnnn1CC(=O)N/N=C/c1ccc(-c2cccc(Cl)c2)o1 | 12.6%
64 | CCOC(=O)c1ccc(NC(=S)N2CCCC2)cc1 | 9.83%
65 | CCCN(CCC)c1nc2c(C)cccn2c(=O)c1/C=C1/SC(=S)N(Cc2ccco2)C1=O | 3.29%
66 | Cc1cc(=O)[nH]c2nnnn12 | 4.1%
67 | COC(=O)c1ccc(CNC(=O)c2ccc3oc(C(C)C)nc3c2)cc1 | 49.5% (active)
68 | O=C(NCCCc1ccccc1)C1CCC(=O)N(CCc2ccc(Cl)cc2)C1 (stereo not drawn) | 12% (active)
69 | C/C(=N\Nc1ccc([N+](=O)[O-])cc1)c1ccc(-n2nncc2C(C)(C)C)cc1 | -3.73%
70 | Cc1cccc(N2CCN(C(=O)CN(C)S(=O)(=O)c3ccc4c(c3)CCC(=O)N4)CC2)c1C | -5.43%
71 | Cc1ccc(SCc2c(C(=O)N/N=C/c3cccnc3)nnn2-c2nonc2N)cc1 | 2.02%
72 | C/C(=N\NC(=S)NC1CCCCC1)c1ccc(C)o1 | 26.6%

Row | Compound | max response
73 | CCc1ccc(OCC(=O)OC(C)C(=O)NC2CC2)cc1 (stereo not drawn) | -3.17%
74 | COCCCNC(=S)NC(=O)c1ccc([N+](=O)[O-])cc1 | 27.5% (active)
75 | CC1(C)CC(CNCCC(c2ccc(F)cc2)c2ccco2)CCO1 (stereo not drawn) | 0.614%
76 | Cc1cc(C)c(NC(=O)CS(=O)CC(=O)Nc2cccnc2)c(C)c1 (stereo not drawn) | 3.39%
77 | Cc1ccc(-c2nc(CSCC(=O)NC3CCN(Cc4ccccc4)CC3)c(C)o2)cc1 | -6.12%
78 | CCCc1c(C)nc2c(Br)cccc2c1Cl | -2.12%
79 | Cc1c(Cl)cccc1NC(=S)NCc1ccc2c(c1)OCO2 | -1.28%
80 | COc1ccc(CCNC(=O)CSc2nc(-c3ccc(OC)c(OC)c3)ccc2C#N)cc1 | -0.296%
81 | C=CCOC(=O)C1=C[C@@H](c2ccccc2)C[C@@H](OCc2ccc(CO)cc2)O1 | 8.03%
82 | Cc1cc(C)cc(NC(=O)NC2CCCCCCC2)c1 | 17.4% (active)
83 | O=C(CNC(=O)[C@@H]1Cc2ccccc2CN1)NC1CCCCC1 | 1.46%
84 | O=C(Cn1nnc(-c2ccccc2)n1)NCc1ccccc1 | -2.67%
85 | CCN1CCN(C(=O)CCN2C(=O)c3ccccc3C2=O)CC1 | -1.33%
86 | O=C(N[C@@H](Cc1ccccc1)C(=O)OCc1ccccc1)c1nc[nH]c1C(=O)N[C@@H](Cc1ccccc1)C(=O)OCc1ccccc1 | -1.4%
87 | CC(C)(C)NC(=O)NC(=O)COC(=O)Cc1ccc(Cl)cc1Cl | 2.66%
88 | O=C(O)COc1ccc(-c2nccc(-c3cccs3)n2)cc1 | -3.38%
89 | CC(=O)c1ccc(NC(=O)c2cc(-c3cccs3)on2)cc1 | 16.4% (active)
90 | COc1ccc(C(=O)/C=C/c2cccnc2)c(OC)c1 | 8.73%
91 | COc1ccccc1-c1c(C)nn2c(C)c(C(C)=O)cnc12 | -2.56%
92 | Cc1ccc(/C=N/NC(=O)c2cc3ccccc3cc2O)o1 | 19.4% (active)
93 | COC(=O)Cn1cnc2scc(-c3ccc(C)c(C)c3)c2c1=O | -2.51%
